Screening results from PubChem.
TRHR enhancer: qHTS for Small Molecule Agonists and Allosteric Enhancers of Human TRH Receptor: Primary Screen for Enhancers. Thyrotropin-releasing hormone receptor (Homo sapiens), P34981. TRHR cells, fluo-8 calcium fluorescence, EC20 TRH enhancement. enhancement, % at 2 µM. hit rate 0.66% among 360,000. AID 493056, 2011; in the data active means enhancement above about 30%
Target sequence (P34981 whole entry, looked up): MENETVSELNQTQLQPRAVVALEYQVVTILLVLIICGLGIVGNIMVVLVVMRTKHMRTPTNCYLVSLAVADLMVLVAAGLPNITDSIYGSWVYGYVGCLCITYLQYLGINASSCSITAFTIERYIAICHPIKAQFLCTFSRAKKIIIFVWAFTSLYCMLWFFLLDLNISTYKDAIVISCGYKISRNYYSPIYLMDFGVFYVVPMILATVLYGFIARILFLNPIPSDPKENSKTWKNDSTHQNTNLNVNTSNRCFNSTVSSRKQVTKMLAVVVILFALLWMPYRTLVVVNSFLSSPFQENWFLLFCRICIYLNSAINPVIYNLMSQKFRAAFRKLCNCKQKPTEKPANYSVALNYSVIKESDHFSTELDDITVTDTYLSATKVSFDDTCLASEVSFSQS
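Enhancer read-out: after compound pinning and an initial kinetic agonist-mode read, an EC20 of TRH (10 nM final) was injected and fluo-8 calcium signal (Ex 480/Em 530) followed at 1 s/cycle for 100 cycles in TRHR-expressing cells.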
TRHR ag: qHTS for Small Molecule Agonists and Allosteric Enhancers of Human TRH Receptor: Primary Screen for Agonists; hit rate 0.18% among 360,000; TRHR cells, calcium flux fluo-8, FDSS agonist mode; activation, % at 2 µM; AID 493084, 2011; Thyrotropin-releasing hormone receptor (Homo sapiens), P34981
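Fluo-8-loaded TRHR cells; 10 s baseline, compound added, kinetic Ca2+ fluorescence read 1/s, agonist mode.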
Glioma ERSR ind: qHTS for Inducers of the Endoplasmic Reticulum Stress Response (ERSR) in Human Glioma: qHTS | U87-MG GRP78 promoter luciferase reporter, 16 h | Potency, µM, actives largely listed as activators | hit rate 0.02% among 420,000 | AID 602332, 2012; active means well fitted activation curve with a large enough effect; further: series mostly up to about 76 µM; nearly all actives have a fitted effect of over 35% in size
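Stably transfected U87-MG human glioma cells carrying a GRP78-based luminescent sensor were seeded at 1000 cells/well, pin-dosed with compounds and incubated 16 h. Luciferase reagent was then added, and end-point luminescence was read after 10 min at room temperature.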
D1 ag: Allosteric Agonists of the Human D1 Dopamine Receptor: qHTS; D(1A) dopamine receptor (Homo sapiens), P21728; HEK293 T-REx D1 cells, calcium flux, agonist mode; activation, % at 2 µM; hit rate 1% among 360,000; AID 504660, 2011
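Tetracycline-induced HEK293 TREx D1 cells, force-coupled to calcium signalling, were dye-loaded with a no-wash calcium kit. Compound was pin-added after a 10 s baseline. Fluorescence was read kinetically at 1 cycle/s for 180 s, with calcium rises flagged as agonism.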
D1 PAM: Potentiators of Human D1 Dopamine Receptor: qHTS. hit rate 0.036% among 360,000. D(1A) dopamine receptor (Homo sapiens), P21728. HEK293 TREx D1 cells, calcium flux, dopamine EC20 potentiation. potentiation, % at 10 µM. AID 504651, 2011; in the data active means potentiation above about 30%
D1 antagonist: Antagonist of Human D 1 Dopamine Receptor: qHTS | D(1A) dopamine receptor (Homo sapiens), P21728 | activity change, negative = inhibition, % at 10 µM | HEK293 TREx D1 cells, calcium flux, dopamine EC80; hits give low values | hit rate 3.2% among 360,000; in the data active means activity change below about -30%
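Allosteric or orthosteric antagonism assessed as attenuation of the calcium response to EC80 dopamine, added 180 s after compound, in induced HEK293 Trex D1 cells loaded with no-wash calcium dye.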
Hits are given with their value; - = inactive; . = no result given. Hits are enriched below; roughly 4% of the tested compounds scored in any of these assays. Unless noted, no stated cut-off is given here; in the data, active means activation above about 30%; inactive means the rest.

SMILES	TRHR enhancer	TRHR ag	Glioma ERSR ind	D1 ag	D1 PAM	D1 antagonist
CC1(C)Cc2c(sc(NC(=O)c3ccc(C(=O)c4ccccc4)cc3)c2C(N)=O)C(C)(C)N1	-	-	-	111.8	-	-
CC1CCN(CCOCCOc2ccc(Br)cc2Cl)CC1	-	-	-	-	-	-33
O=C(Nc1nccs1)[C@@H]1CC=C[C@@H]2CCN(C3CC3)C(=O)[C@@H]21	.	.	-	.	.	.
CCCC[C@@H](CN[C@H](C)CNC)NCC1CCC(C(C)(C)C)CC1 (some centres not stated)	-	-	-	-	-	-
CC1Cc2cc(S(=O)(=O)N3CCCCC3)ccc2N1C(=O)C1CCC1 (configuration not stated)	-	-	-	-	-	-
O=[N+]([O-])c1ccc(N2CCN(c3ccc([N+](=O)[O-])cc3CO)CC2)c(CO)c1	-	-	-	-	-	-
O=C(NCC1CCCO1)C1c2ccccc2C(=O)N1C1CCCCCC1 (configuration not stated)	-	-	-	-	-	-
O=c1oc2ccccc2c2c1C(c1ccc(Cl)cc1)Nc1ccc3ccccc3c1-2 (configuration not stated)	-	-	-	-	-	-64.1
COc1ccc(-c2cc(C(=O)N3CCN(c4ccccc4)CC3)no2)cc1OC	-	-	-	-	-	-
Cn1cccc1C(=O)NNC(=O)COc1ccccc1F	-	-	-	-	-	-47.0
COCCNC(=S)N1CCCN(c2nc3cc(C)ccc3cc2C#N)CC1	-	-	-	-	-	-
Cc1ccc(Cn2c(SCCN3CCCCC3)nc3c2c(=O)[nH]c(=O)n3C)cc1	-	-	-	-	-	-43.1
Cc1cccc(S(=O)(=O)C(C#N)c2nc3ccccc3nc2N2CCCC2)c1 (configuration not stated)	-	-	-	33.9	-	-
Nc1nc(N)c2cc(Sc3ccc(Cl)cc3)ccc2n1	.	.	-	.	.	.
COc1ccccc1CNC(=O)c1ccc(Nc2nc3ccccc3n3nnnc23)cc1	-	-	-	-	-	-
C/C(=N\NC(=O)CN1CCN(c2ccc(F)cc2)CC1)c1ccco1	.	.	-	.	.	.
Cc1ccccc1OCC(=O)NNC(=S)NC(=O)c1ccccc1[N+](=O)[O-]	-	-	-	-	-	-56.7
O=C(COC(=O)CNC(=O)c1ccc(Br)cc1)Nc1nnc(-c2ccccc2)o1	-	-	-	-	-	-37.8
CCCN1CN(Cc2ccccc2)CNC1=S	-	-	-	-	-	-
Cc1ccc(S(=O)(=O)N2CCN(c3nc(CN4CCCC4)nc4sc(C)c(C)c34)CC2)cc1	-	-	-	-	-	-35
CCOc1ccc(-c2csc(-c3c(N)c(C(=O)c4ccc5c(c4)OCO5)n4ccccc34)n2)cc1	-	-	.	41.8	-	-
COc1ccccc1-c1cc(C(=O)NC(C)c2ccccc2)no1 (configuration not stated)	-	-	-	-	-	-42.4
Cc1ccc(Cn2nnc(C(=O)Nc3cccc(C)c3C)c2N)cc1	-	-	-	94	-	-
O=C(CCc1ccccc1)Nc1cc2c(cc1C(=O)O)OCCCO2	.	.	-	.	.	.
CNC(=O)C(=O)NCC1OCCCN1S(=O)(=O)c1ccc(F)cc1C (configuration not stated)	-	-	-	-	-	-54
